ATXN2 expr inh: Primary qHTS for Inhibitors of ATXN expression. actives 0.72% (n = 360,000). AID 1745845, 2022. Potency, µM (top dose mostly 57 µM), hits mostly inhibitors. HEK-293 ATXN2-luciferase reporter, luminescence, 24 h; also: nearly all actives have a fitted effect of over 55% in size
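qHTS (up to 57 uM final) was run with 24 h compound exposure of reporter cells at 37 °C. Each well was multiplexed: SteadyGlo luminescence measured ATXN2-luciferase expression after a fluorogenic Gly-Phe-AFC viability readout (25 uM final).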
D3 ag: qHTS of D3 Dopamine Receptor Agonist: qHTS; D3R DiscoveRx beta-arrestin cells, luminescence, 90 min; actives 0.58% (n = 410,000); AID 652048, 2013; D(3) dopamine receptor (Homo sapiens), P35462; max activation, %; in the data active = max activation above about 30%
Target sequence (P35462 whole entry, looked up): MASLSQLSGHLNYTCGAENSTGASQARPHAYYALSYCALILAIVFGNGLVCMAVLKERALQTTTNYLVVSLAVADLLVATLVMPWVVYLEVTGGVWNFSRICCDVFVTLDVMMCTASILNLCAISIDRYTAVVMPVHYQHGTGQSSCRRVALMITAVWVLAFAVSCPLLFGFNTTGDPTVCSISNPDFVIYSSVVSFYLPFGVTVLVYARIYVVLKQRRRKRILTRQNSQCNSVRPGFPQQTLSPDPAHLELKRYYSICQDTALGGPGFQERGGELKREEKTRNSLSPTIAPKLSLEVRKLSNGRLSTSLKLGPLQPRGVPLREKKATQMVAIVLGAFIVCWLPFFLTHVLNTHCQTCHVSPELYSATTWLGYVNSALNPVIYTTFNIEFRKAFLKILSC
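Cells at 1500/well, incubated overnight, then treated with pinned compounds (dopamine as control) for 90 min at 37 degrees C. DiscoveRx reagent added for 30 - 60 minutes at room temperature; luminescence read.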
D3 antag: qHTS of D3 Dopamine Receptor Antagonist: qHTS | D(3) dopamine receptor (Homo sapiens), P35462 | D3R cells, DiscoveRx beta-arrestin luminescence, antagonist mode; hits give low values | max response, negative = inhibition, % | actives 2.5% (n = 360,000); in the data active = max response below about -50%; inconclusive = no clear call, values can overlap the other calls
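Cells expressing the human receptor were seeded at 1500 cells/well, incubated overnight at 37 degrees C in 5% CO2, then exposed to library compounds with dopamine controls for 90 minutes at 37 degrees C before luminescent detection.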
S2 tox: Viability Counterscreen for Primary qHTS for Inhibitors of ATXN expression; S2 cells (HEK-293 line with an ATXN2-luciferase reporter) viability, CellTiter-Fluor protease fluorescence, 24 h; Potency, µM (doses to about 56.7 µM), actives largely listed as cytotoxic; actives 0.49% (n = 400,000); also: nearly all actives have a fitted effect of over 40% in size
TGFb inhibitor: qHTS for Inhibitors of TGF-b; HepG2 CAGA-GFP TGF-b/SMAD3 reporter, GFP fluorescence, 18 h; TGF-beta stimulated, 500 pg/mL final; Potency, µM (series often up to 46.1 µM), most hits filed as inhibitors; actives 1.2% (n = 410,000); also: nearly all actives have a fitted effect of over 65% in size
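HEPG2 CAGA-GFP reporter cells (1000/well, DMEM with 1% FBS) received compounds, then recombinant TGF-beta at 500 pg/mL final for 18 hours at 37 degrees C. Per-cell GFP summed per well was normalised to unstimulated and stimulated DMSO controls before curve fitting.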
HepG2 tox: qHTS for Inhibitors of TGF-b: Cytotox Counterscreen | HepG2 CAGA-GFP viability, ATP luminescence, 18 h | Potency, µM (top dose mostly 46.1 µM), hits mostly cytotoxic | actives 0.76% (n = 410,000) | AID 588856, 2011
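CellTiter-Glo luminescence gave cytotoxicity after 18 hours at 37 degrees C. The cells were HepG2 CAGA-GFP in 1% FBS DMEM, stimulated with 500 pg/mL TGF-beta after compound addition. %Activity was normalised to no-cell wells (complete cell-killing) and DMSO (no toxicity), and curves were fitted and classified.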
Hits are given with their value; – = inactive; ? = inconclusive; · = not tested or not shown; ! = a repeat was not active; [ ] = another dose, or the depositor's remark. In the library only some 4.8% were active in any assay of this set; here they are far more common. Unless noted, calls follow the shape of the dose curve; as a rule, active = well fitted curve in the direction sought with a large enough effect; inconclusive = small, poorly fitted or top-dose-only effect, or another doubt; inactive = no such curve, though single readings can be large; an effect the other way counts as inactive or inconclusive.

SMILES	ATXN2 expr inh	D3 ag	D3 antag	S2 tox	TGFb inhibitor	HepG2 tox
CCN(CC)C(=O)[C@@H]1C=C2c3cccc4[nH]cc(c34)C[C@H]2N(C)C1	–	51	·	?	·	·
O=[N+]([O-])c1ccc(NC2CCCC2)c2ccncc12	–	–	–	–	–	–
CC(Cc1ccccc1)[n+]1cc(/N=C(\[O-])Nc2ccccc2)on1 (configuration not stated)	–	–	-54	–	–	–
COC(=O)c1c(C)n(Cc2ccccc2)c2ccc(O)cc12	–	–	–	–	–	–
O=C([O-])c1ccc(-[n+]2c(-c3ccccc3)cc(-c3ccccc3)cc2-c2ccccc2)cc1	–	54.7	–	–	–	–
COc1ccccc1N1CCN(Cc2ccccc2F)CC1	–	–	-92	?	–	–
CCCCNC(=O)c1cc(-c2cccnc2)nc2ccc(S(=O)(=O)NCCCC)cc12	–	–	·	?	–	–
CN1C[C@H](CO)C=C2c3cccc4[nH]cc(c34)C[C@H]21	–	–	-78	–	–	–
O=C(Oc1ccc([N+](=O)[O-])cc1)N1CCN(/[N+]([O-])=N/Oc2ccc([N+](=O)[O-])cc2[N+](=O)[O-])CC1	·	·	·	·	?	–
CCC(C)C1NC(=O)C(NC(=O)C(CC(C)C)N(C)C(=O)C2CCCN2C(=O)C(C)O)C(C)OC(=O)C(Cc2ccc(OC)cc2)N(C)C(=O)C2CCCN2C(=O)C(CC(C)C)NC(=O)[C@H](C)C(=O)[C@H](C(C)C)OC(=O)CC1O (some centres not stated)	?	–	?	0.0134µM	–	–
COc1cc(CN2CC=C(c3ccc(F)cc3)CC2)cc(OC)c1	–	–	-88	–	–	–
CN1C[C@@H](CO)C=C2c3cccc4[nH]cc(c34)CC21 (some centres not stated)	·	·	·	·	–	–
COc1ccccc1CN1CCNCC1	·	–	–	?	–	–
CC(=CCCC1=CCC(C2=CC(=O)OC2O)OC1O)CCC1=C(C)CCCC1(C)C (configuration not stated)	–	·	·	·	·	·
NC(Cc1ccc(F)cc1)c1csc(Nc2ccccn2)n1 (configuration not stated)	?	–	–	–	?	25µM
c1ccc(CN2CCN(Cc3ccc4c(c3)OCCO4)CC2)cc1	–	–	-76.3	?	–	–
Cc1ccc(Cl)cc1N1CCN(C(=O)c2cn(CC(C)C)c(=O)c3c2c2ccccc2n3C)CC1	?	–	·	?	–	–
CC(=O)[O][Hg][c]1ccccc1	4.5µM	–	·	4.5µM	·	·
CC[n+]1c(-c2ccccc2)c2cc(N)ccc2c2ccc(N)cc21	7.1µM!	–	–	?	?	–
O=C(CN1CCOCC1)c1cccc2ccccc12	–	–	-55	–	–	–
S=c1[nH]nc(-c2ccco2)n1-c1cccc2ccccc12	–	–	-74	–	?	–
COc1cccc(Nc2nc(C(N)Cc3ccc(F)cc3)cs2)n1 (configuration not stated)	25µM	–	–	?	?	–
CCNC(=O)C1CCCN(C(=O)c2c(-c3ccccc3)noc2C)CC1 (configuration not stated)	–	–	–	?	–	–
CCCc1[nH][nH]c(=O)c1C(c1ccccc1)C(C#N)C#N (configuration not stated)	–	–	-55	?	–	–
CCC(=NCCc1c[nH]c2ccccc12)c1c(O)n(-c2ccc(C)cc2)c(=O)[nH]c1=O	–	–	–	–	–	–
SMILES	ATXN2 expr inh	D3 ag	D3 antag	S2 tox	TGFb inhibitor	HepG2 tox
CNC(C)Cc1ccccc1Sc1ccc(O)cc1 (configuration not stated)	–	–	-73	–	–	–
CC(C)(C)NC[C@H](O)c1ccc(O)cc1Cl	–	–	·	?	·	·
COC(=O)C1C2CC[C@@H](CC1OC(=O)c1ccccc1)N2 (some centres not stated)	–	41	–	–	–	–
ClCCN(CCCl)c1ccc(/C=C/c2ccnc3ccccc23)cc1	·	·	·	·	–	–
NCC(O)c1cccc(O)c1 (configuration not stated)	·	–	·	·	·	·
OC(COCc1ccc(Cl)cc1)CN1CC=C(c2ccccc2)CC1 (configuration not stated)	–	34	?	?	?	28µM!
C=C[C@H]1CN2CC[C@H]1C[C@H]2[C@H](OC(=O)OCC)c1ccnc2ccc(OC)cc12	·	–	·	·	·	·
O=C1NCCOC(=O)[C@@H](Cc2ccc(F)cc2)CC/C=C/C[C@H]1CC(=O)N(CCO)Cc1ccccc1	–	–	–	–	–	–
CCCNC(=O)C(Cc1ccc(C(F)(F)P(=O)(OCC)OCC)cc1)NC(=O)c1ccc(C#N)cc1 (configuration not stated)	–	–	–	–	–	–
CN1CCN(c2ccc(C(F)(F)F)cc2N)CC1	–	–	–	–	–	–
CN1CC(C(=O)c2cccs2)C(c2ccc(Cl)cc2)C1 (configuration not stated)	–	–	-75	–	–	–
O=C(COc1ccccc1)N1CCN(CC2CC3C=CC2C3)CC1 (configuration not stated)	–	–	?	–	–	–
CC(C)OC(=O)c1c(N)n(CC2CCCO2)c2nc3ccccc3nc12 (configuration not stated)	–	–	–	·	–	–
Oc1ccc(-[n+]2c(-c3ccccc3)cc(-c3ccccc3)cc2-c2ccccc2)cc1	12.6µM	–	–	?	?	–
O=c1c2ccccc2nc(/C=C/c2ccccc2O)n1-c1ccc(Br)cc1	·	–	·	·	–	–
COc1cc(C)c(CN2CC=C(c3ccc(F)cc3)CC2)cc1C	–	–	-76	?	–	–
C/C=C1/C[C@@H](C)[C@@](C)(O)C(=O)OCC2=CCN3CC[C@@H](OC1=O)[C@@H]23	·	·	·	·	–	–
CN1CC[C@@]2(C)c3cc(O)ccc3N(C)C12 (some centres not stated)	·	·	·	·	?	–
CC(=O)c1c(C)n(Cc2ccccc2)c2ccc(O)cc12	·	–	–	–	–	–

Screening results deposited in PubChem BioAssay by National Center for Advancing Translational Sciences (NCATS).
